# Results taken from the supplement of paper PMC8728848.
# This is one part of a sample in which the strongest signals are shown more often than they occur.
# B1: MD-2 (Homo sapiens) (protein)
# chain: MLPFLFFSTLFSSIFTEAQKQYWVCNSSDASISYTYCDKMQYPISINVNPCIELKGSKGLLHIFYIPRRDLKQLYFNLYITVNTMNLPKRKEVICRGSDDDYSFCRALKGETVNTTISFSFKGIKFSKGKYKCVVEAISGSPEEMLFCLEFVILHQPNSN
# B2: XCL (Xerocomus chrysenteron) (protein)
# chain: MSYSITLRVYQTNRDRGYFSIVEKTVWHFANGGTWSEANGAHTLTQGGSGTSGVLRFLSTKGERITVAVGVHNYKRWCDVVTGLKPDETALVINPQYYNNGGRDYVREKQLAEYSVTSAIGTKVEVVYTVAEGNNLEANVIFS
# Tests used:
# Test in all cases: glycan array binding signal (z-score within array); higher = stronger binding
# Conditions in all cases: glycan notation: IUPAC condensed, linker removed
# [1] = target: Fuc(a1-2)Gal(b1-4)GlcNAc(b1-3)Gal(b1-4)GlcNAc(b1-3)Gal(b1-4)GlcNAc
# Method in brief: (§1)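 The binding signal is a Z-score computed within each array and averaged over linkers. Arrays of the same protein sequence at different concentrations or buffers were also averaged together. Data originate from 3228 arrays in the Consortium for Functional Glycomics database, kept only where the protein sequence was available.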
# [2] = target: Fuc(a1-3)[Gal(b1-4)]GlcNAc(b1-4)Gal(b1-4)[Fuc(a1-3)]GlcNAc(b1-4)Gal(b1-4)[Fuc(a1-3)]GlcNAc
# Method in brief: as §1
# [3] = target: Gal(b1-4)GlcNAc(b1-3)[GlcNAc(b1-6)]Gal(b1-4)GlcNAc
# Method in brief: as §1
# [4] = target: Gal3S(b1-3)GalNAc
# Method in brief: as §1
# [5] = target: Gal3S4S(b1-4)GlcNAc
# Method in brief: as §1
# [6] = target: Gal3S6S(b1-4)GlcNAc6S
# Method in brief: as §1
# [7] = target: Gal6S(b1-4)Glc6S
# Method in brief: as §1
# [8] = target: GalNAc(b1-3)Gal
# Method in brief: as §1
# [9] = target: GlcNAc(a1-6)Gal(b1-4)GlcNAc
# Method in brief: as §1
# [10] = target: GlcNAc(b1-2)Man(a1-3)[GlcNAc(b1-2)Man(a1-6)]Man(b1-4)GlcNAc(b1-4)GlcNAc
# Method in brief: as §1
# [11] = target: GlcNAc(b1-3)Gal(b1-3)GalNAc
# Method in brief: as §1
# [12] = target: GlcNAc(b1-4)GlcNAc(b1-4)GlcNAc(b1-4)GlcNAc(b1-4)GlcNAc
# Method in brief: as §1
# [13] = target: GlcNAc(b1-4)GlcNAc(b1-4)GlcNAc(b1-4)GlcNAc(b1-4)GlcNAc(b1-4)GlcNAc
# Method in brief: as §1
# [14] = target: Man(a1-2)Man(a1-3)Man
# Method in brief: as §1
# [15] = target: Man(a1-3)[Man(a1-6)]Man(a1-6)[Man(a1-3)]Man(b1-4)GlcNAc(b1-4)GlcNAc
# Method in brief: as §1
# [16] = target: Man(a1-6)Man
# Method in brief: as §1
# [17] = target: Neu5Ac(a2-3)Gal(b1-4)Glc
# Method in brief: as §1
# [18] = target: Neu5Ac(a2-3)Gal(b1-4)[Fuc(a1-3)]GlcNAc(b1-3)Gal
# Method in brief: as §1
# [19] = target: Neu5Ac(a2-6)Gal(b1-4)GlcNAc(b1-2)Man(a1-3)[GlcNAc(b1-2)Man(b1-4)GlcNAc(b1-2)Man(a1-6)]Man(b1-4)GlcNAc(b1-4)GlcNAc
# Method in brief: as §1
# [20] = target: Neu5Ac(a2-6)Gal(b1-4)GlcNAc(b1-2)Man(a1-3)[Neu5Ac(a2-6)Gal(b1-4)GlcNAc(b1-2)Man(a1-6)]Man(b1-4)GlcNAc(b1-4)GlcNAc
# Method in brief: as §1
# [21] = target: Neu5Gc(a2-3)Gal(b1-4)GlcNAc
# Method in brief: as §1
# [22] = target: Fuc(a1-2)Gal(b1-4)GlcNAc(b1-3)[Fuc(a1-2)Gal(b1-4)GlcNAc(b1-6)]GalNAc
# Method in brief: as §1
# [23] = target: Fuc(a1-2)[Gal(a1-3)]Gal(b1-3)GalNAc
# Method in brief: as §1
# [24] = target: Fuc(a1-2)[Gal(a1-3)]Gal(b1-3)GlcNAc(b1-3)GalNAc
# Method in brief: as §1
# [25] = target: Fuc(a1-2)[GalNAc(a1-3)]Gal
# Method in brief: as §1
# [26] = target: Fuc(a1-2)[GalNAc(a1-3)]Gal(b1-3)GlcNAc(b1-3)GalNAc
# Method in brief: as §1
# [27] = target: Fuc(a1-3)[Gal(b1-4)]GlcNAc(b1-2)Man(a1-3)[Fuc(a1-3)[Gal(b1-4)]GlcNAc(b1-2)Man(a1-6)]Man(b1-4)GlcNAc(b1-4)GlcNAc
# Method in brief: as §1
# [28] = target: Fuc(a1-3)[Gal(b1-4)]GlcNAc(b1-3)Gal(b1-3)[Fuc(a1-4)]GlcNAc
# Method in brief: as §1
# [29] = target: Gal(a1-3)GalNAc
# Method in brief: as §1
# [30] = target: Gal(b1-3)GalNAc(a1-3)[Fuc(a1-2)]Gal(b1-4)GlcNAc
# Method in brief: as §1
# [31] = target: Gal(b1-4)GlcNAc(b1-2)Man(a1-3)[Man(a1-6)]Man(b1-4)GlcNAc(b1-4)GlcNAc
# Method in brief: as §1
# [32] = target: Gal(b1-4)GlcNAc(b1-3)[Gal(b1-4)GlcNAc(b1-6)]GalNAc
# Method in brief: as §1
# [33] = target: Gal3S(b1-3)[Fuc(a1-4)]GlcNAc
# Method in brief: as §1
# [34] = target: Gal6S(b1-3)GlcNAc6S
# Method in brief: as §1
# [35] = target: Glc(b1-4)Glc
# Method in brief: as §1
# [36] = target: GlcNAc(a1-4)Gal(b1-4)GlcNAc
# Method in brief: as §1
# [37] = target: GlcNAc(a1-4)Gal(b1-4)GlcNAc(b1-3)Gal(b1-4)GlcNAc(b1-3)Gal(b1-4)GlcNAc
# Method in brief: as §1
# [38] = target: GlcNAc(b1-2)Gal(b1-3)GalNAc
# Method in brief: as §1
# [39] = target: GlcNAc(b1-2)Man(a1-3)[GlcNAc(b1-4)][GlcNAc(b1-2)Man(a1-6)]Man(b1-4)GlcNAc(b1-4)GlcNAc
# Method in brief: as §1
# [40] = target: GlcNAc(b1-2)[GlcNAc(b1-4)]Man(a1-3)[GlcNAc(b1-4)][GlcNAc(b1-2)Man(a1-6)]Man(b1-4)GlcNAc(b1-4)GlcNAc
# Method in brief: as §1
# [41] = target: GlcNAc(b1-2)[GlcNAc(b1-6)]Man(a1-6)[GlcNAc(b1-2)Man(a1-3)][GlcNAc(b1-4)]Man(b1-4)GlcNAc(b1-4)GlcNAc
# Method in brief: as §1
# [42] = target: GlcNAc(b1-3)Gal
# Method in brief: as §1
# [43] = target: GlcNAc(b1-3)[GlcNAc(b1-4)][GlcNAc(b1-6)]GlcNAc
# Method in brief: as §1
# [44] = target: GlcNAc(b1-3)[GlcNAc(b1-6)]GalNAc
# Method in brief: as §1
# [45] = target: GlcNAc(b1-4)Gal(b1-4)GlcNAc
# Method in brief: as §1
# [46] = target: Kdn(a2-3)Gal(b1-4)Glc
# Method in brief: as §1
# [47] = target: Neu5Ac(a2-3)Gal(b1-3)GalNAc6S
# Method in brief: as §1
# [48] = target: Neu5Ac(a2-3)Gal(b1-4)GlcNAc(b1-2)Man(a1-3)[Neu5Ac(a2-6)Gal(b1-4)GlcNAc(b1-2)Man(a1-6)]Man(b1-4)GlcNAc(b1-4)GlcNAc
# Method in brief: as §1
# [49] = target: Neu5Ac(a2-3)Gal(b1-4)[Fuc(a1-3)]GlcNAc
# Method in brief: as §1
# [50] = target: Neu5Ac(a2-3)GalNAc(b1-4)GlcNAc
# Method in brief: as §1
# [51] = target: Neu5Ac(a2-6)Gal(b1-4)GlcNAc(b1-3)Gal(b1-4)GlcNAc(b1-3)Gal(b1-4)GlcNAc
# Method in brief: as §1
# [52] = target: Neu5Ac(a2-6)GlcNAc(b1-4)GlcNAc
# Method in brief: as §1
# [53] = target: Neu5Ac(a2-8)Neu5Ac(a2-3)Gal(b1-4)Glc
# Method in brief: as §1
# [54] = target: Neu5Ac(a2-8)Neu5Ac(a2-3)[GalNAc(b1-4)]Gal(b1-4)Glc
# Method in brief: as §1
# [55] = target: Neu5Gc(a2-6)GalNAc
# Method in brief: as §1
binder,measurement,setting,value
B1,glycan array binding signal (z-score),[1],0.156
same,glycan array binding signal (z-score),[2],-0.473
same,glycan array binding signal (z-score),[3],-0.262
same,glycan array binding signal (z-score),[4],-0.242
same,glycan array binding signal (z-score),[5],3.89
same,glycan array binding signal (z-score),[6],6.6
same,glycan array binding signal (z-score),[7],6.38
same,glycan array binding signal (z-score),[8],-0.354
same,glycan array binding signal (z-score),[9],-0.163
same,glycan array binding signal (z-score),[10],-0.316
same,glycan array binding signal (z-score),[11],-0.326
same,glycan array binding signal (z-score),[12],4.23
same,glycan array binding signal (z-score),[13],5.59
same,glycan array binding signal (z-score),[14],-0.386
same,glycan array binding signal (z-score),[15],0.116
same,glycan array binding signal (z-score),[16],0.081
same,glycan array binding signal (z-score),[17],-0.127
same,glycan array binding signal (z-score),[18],-0.504
same,glycan array binding signal (z-score),[19],-0.331
same,glycan array binding signal (z-score),[20],-0.321
same,glycan array binding signal (z-score),[21],-0.291
B2,glycan array binding signal (z-score),[22],-0.27
same,glycan array binding signal (z-score),[23],-0.324
same,glycan array binding signal (z-score),[24],-0.303
same,glycan array binding signal (z-score),[25],-0.237
same,glycan array binding signal (z-score),[26],-0.249
same,glycan array binding signal (z-score),[27],-0.324
same,glycan array binding signal (z-score),[28],-0.31
same,glycan array binding signal (z-score),[29],-0.207
same,glycan array binding signal (z-score),[30],3.43
same,glycan array binding signal (z-score),[31],-0.272
same,glycan array binding signal (z-score),[32],-0.282
same,glycan array binding signal (z-score),[4],3.44
same,glycan array binding signal (z-score),[33],-0.322
same,glycan array binding signal (z-score),[34],-0.321
same,glycan array binding signal (z-score),[35],-0.304
same,glycan array binding signal (z-score),[36],2.15
same,glycan array binding signal (z-score),[37],5.84
same,glycan array binding signal (z-score),[38],-0.139
same,glycan array binding signal (z-score),[10],4.71
same,glycan array binding signal (z-score),[39],5.38
same,glycan array binding signal (z-score),[40],4.92
same,glycan array binding signal (z-score),[41],3.42
same,glycan array binding signal (z-score),[42],0.225
same,glycan array binding signal (z-score),[11],3.71
same,glycan array binding signal (z-score),[43],0.592
same,glycan array binding signal (z-score),[44],0.896
same,glycan array binding signal (z-score),[45],-0.303
same,glycan array binding signal (z-score),[46],-0.294
same,glycan array binding signal (z-score),[47],3.87
same,glycan array binding signal (z-score),[48],-0.32
same,glycan array binding signal (z-score),[49],-0.3
same,glycan array binding signal (z-score),[50],-0.279
same,glycan array binding signal (z-score),[51],-0.311
same,glycan array binding signal (z-score),[52],-0.322
same,glycan array binding signal (z-score),[53],-0.311
same,glycan array binding signal (z-score),[54],-0.316
same,glycan array binding signal (z-score),[55],0.059
